The results in this text go back to PubChem BioAssay AID720618 (Broad Institute, 2013).

This assay is described as follows: caspase-3/7 apoptosis induction in HeLa, late-stage follow-up, mechanism study for HRAS target identification, cell-based, caspase 3/7 luminescence, several timepoints, dry powder (AID 720618). Particulars: max activity: measured here: caspase 3/7, second timepoint, at 35 µM, stronger effect = higher value.

Inconclusive results are not listed. Activity calls are given as the source filed them. The rule behind the calls is not given here.

Consider `Cc1onc(C(=O)N2CCN(C(c3ccc(Cl)cc3)c3ccc(OCCOCCOCCNC(=O)OC(C)(C)C)cc3)CC2)c1[N+](=O)[O-]` (configuration not stated), for which the max activity was 35.4% and the compound was classed as inactive.
